Mito fusion yeast = mitochondrial division inhibition or fusion activation; hit rate 0.23% among 320,000; Potency, µM (titrated, usually from 46.1 µM), without a hit: at the top dose growth rescue (activation), most hits filed as activators; S. cerevisiae fusion-defective mutant growth rescue, CellTiterGlo 48 h; note: % of control where 0% means no effect; nearly all actives have a fitted effect of over 45% in size
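Growth-rescue viability read-out: after 48 h at the non-permissive 37C in glycerol/ethanol YPEG, yeast mitochondrial fusion mutants are measured by CellTiterGlo luminescence; compounds (23 nl pinned per well) restoring growth score as division inhibitors or fusion activators.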
AT treatment = candidate therapy for ataxia-telangiectasia; F2112 A-T fibroblasts, KAP-1 phosphorylation AlphaLISA; neocarzinostatin DNA damage 30 min before lysis; AID 485349; hit rate 0.19% among 320,000; Potency, µM (series often up to 57.5 µM), for the others: at the highest dose activation, hits mostly activators; note: % of control where 0% means no effect; nearly all actives have a fitted effect of over 45% in size
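hTERT-immortalized A-T patient fibroblasts (F2112), 500 cells/well in OPTI-MEM, 1% FBS, got compounds for 60 min, then NCS for 30 min at 37C. Lysates were then assayed for phospho-KAP-1 by AlphaLISA (anti-pKAP1 donor, anti-KAP1 acceptor beads), 6 hr at 25C.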
SW480 rereplic = induces DNA re-replication in SW480 colon adenocarcinoma cells; AID 624297; SW480 DNA re-replication, Hoechst DNA content imaging, 48 h; Potency, µM (doses to about 46.1 µM), without a hit: top-dose re-replication activation, hits mostly activators; hit rate 1.8% among 340,000; note: % of control where 0% means no effect; nearly all actives have a fitted effect of over 55% in size
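Compounds, transferred as 23 nL by pin tool, were incubated with cells for 48 hr; DNA content per nucleus was then quantified by Hoechst staining and fluorescence plate imaging.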
MCF10A rereplic = DNA re-replication induction in MCF 10a cells | Potency, µM (series often up to 46.1 µM), without a hit: top-dose activity, positive = re-replication, actives largely listed as activators | MCF 10A DNA re-replication, Hoechst nuclear intensity, 48 h | AID 624296 | hit rate 2.9% among 350,000; note: % of control where 0% means no effect; nearly all actives have a fitted effect of over 50% in size
Integrin act MD = activators of alpha7 integrin expression for muscular dystrophy | AID 624291 | alpha7betagal myoblasts, beta-gal FDG fluorescence, 48 h | hit rate 0.064% among 350,000 | Potency, µM (highest dose often 38.3 µM), without a hit: top-dose activation, most hits filed as activators;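 note: 100% = response of the positive control SU9516; nearly all actives have a fitted effect of over 60% in size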
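alpha7betagal+/- myoblasts (passage 13, 250/well) treated 48 h at 37C with compounds at 1:260 dilution of DMSO stock. Lysed, then beta-galactosidase activity read as FDG fluorescence (ex 480/em 540) after 30 min, with pre-read for autofluorescence.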
* = called active by the depositor; u = inconclusive; x = not tested or not shown. A selection: hits, their analogues and other compounds. The true share with any hit is near 4.2%. Calls come from the whole dose curve; as a rule, active = well fitted activation curve with a large enough effect; inconclusive = small, poorly fitted or top-dose-only effect; inactive = no such curve, though single readings can be large or run the other way. Potency is the fitted concentration of half-maximal effect.

SMILES	Mito fusion yeast	AT treatment	SW480 rereplic	MCF10A rereplic	Integrin act MD
COc1ccccc1N1CCN(S(=O)(=O)c2ccc(-c3ccc(=O)[nH]n3)o2)CC1	2%	-1%	1%	4%	-30%
CC(Oc1ccccc1)c1nnc(SCC(=O)NC2CC2)n1C (stereo not given)	5%	-2%	-4%	-16%	7%
CC1(c2ccc(OCC#N)cc2)C=C(c2ccc(OCC#N)cc2)n2nc(C(F)(F)F)nc2N1 (stereo not given)	6%	-1%	u	18µM*	3%
O=C1C=CC(=O)N1c1ccccc1N1C(=O)C=CC1=O	x	x	2.3µM*	u	-58%
COc1c(C(=O)Nc2ccc(Cc3ccncc3)cc2)ccc2ccccc12	u	-1%	u	23µM*	-9%
CN(C)c1ccc(NS(=O)(=O)c2ccc(Cl)cc2)cc1	0%	-7%	21µM*	1%	-9%
CN(CCC1CCOCC1)C(=O)C1CCC(=O)N(CCc2cccc(F)c2)C1 (stereo not given)	2%	9%	-6%	-4%	-15%
COc1cc(/C=C2\N=C(c3ccccc3)NNC2=O)cc(OC)c1OC	-5%	-5%	5.8µM*	1.8µM*	-22%
O=C(COC(=O)c1nc(Cl)c(Cl)c(Cl)c1Cl)NCc1ccccc1	-8%	-3%	16µM*	u	-25%
Cc1cc(Nc2ccccc2)nc2cc(O)ccc12	-7%	4%	u	21µM*	-3%
COc1ccc(S(=O)(=O)N2CCOCC2)cc1C(=O)N(C)CCOc1ccc(Cl)cc1	-2%	7%	-11%	15%	u
CC(NC(=O)/C(C#N)=C/c1ccco1)c1ccccc1 (stereo not given)	-3%	13%	1%	-3%	-8%
CCN(CC(=O)Nc1ccc(NC(C)=O)cc1)C(=O)C1CCN(C(=O)c2ccccc2C)CC1	x	x	3.7µM*	20%	4%
Cc1ccc(C(C)C)c(OC/C(O)=C(\C#N)c2nc3ccccc3[nH]2)c1	3%	-11%	u	16µM*	9%
Cc1cc(C)c(NS(=O)(=O)c2ccc(NC(=O)c3cccs3)cc2)c(C)c1	8%	7%	2%	u	-19%
COc1ccc(C(=O)CSc2nc3ncccc3[nH]2)cc1OC	3%	0.79µM*	-2%	6%	10%
CC(C)(C)C1CCC(OCC(O)CN2CCN(c3ccccc3)CC2)CC1 (stereo not given)	2%	3%	2%	21µM*	-25%
O=C(CSc1nnc(-c2ccco2)c(-c2ccco2)n1)Nc1ccccc1	-2%	-2%	-9%	8%	-24%
COc1ccc(C(=O)NCCCNc2nc3cc(C)cc(C)c3cc2C#N)cc1	x	x	x	x	-6%
Cc1ccc(-c2[nH]c3ccccc3c2C(C[N+](=O)[O-])c2ccco2)cc1 (stereo not given)	0%	4%	u	18µM*	-17%
O=C1c2cccnc2C(=O)N1CO	1%	2%	-5%	-1%	-7%
COC(=O)CSc1[nH]c2ccccc2c1[N+](=O)[O-]	-12%	u	-3%	15µM*	24%
Nc1nnc(CCCCCc2nnc(N)s2)s1	2%	-2%	1.5µM*	11%	u
CC(C)C(=O)OC/C(O)=C(\C#N)c1nc2ccccc2[nH]1	2%	1%	-8%	8%	27%
COc1ccccc1NC(=S)NCc1ccc2c(c1)cc(C)n2C	u	0%	u	u	-42%
SMILES	Mito fusion yeast	AT treatment	SW480 rereplic	MCF10A rereplic	Integrin act MD
Cn1c(C(=O)N2CCc3ccccc3C2)cc2oc3ccccc3c21	u	-1%	9%	u	13%
Cc1cc(C)c(NC(=O)COC(=O)c2ccc([N+](=O)[O-])s2)c(C)c1	0%	7%	-63%	5%	-12%
CC(=O)c1nn(-c2ccccc2)cc1C(=O)c1cccc(Br)c1	9%	2%	u	1.6µM*	15%
Cc1cc(Cl)cc(Cl)c1CNc1c([N+](=O)[O-])c(=O)oc2ccccc12	-7%	4%	-65%	u	12%
CC1CCN(CCCC(=O)c2ccc(F)cc2)CC1	x	x	-4%	-3%	x
O=C(COc1ccc2ccccc2c1Br)NC(=S)Nc1cccc(CO)c1	10%	1%	2.9µM*	u	-12%
Cc1ccc(Nc2cc(=O)n(C)c(=O)[nH]2)cc1C	x	x	x	x	-3%
Nc1c(N(CCCO)C(=O)CCCN2C(=O)c3cccc4cccc(c34)C2=O)c(=O)[nH]c(=O)n1Cc1ccccc1	x	x	-2%	-2%	-5%
CCc1ccc(-c2csc(NC(=O)C3CC(=O)N(c4ccc5c(c4)OCCO5)C3)n2)cc1 (stereo not given)	5%	-4%	u	18µM*	-15%
CCOC(=O)c1sc(=S)n(Cc2ccccc2)c1C	6%	10%	-2%	0%	7%
CC(=O)c1ccc(Nc2cc(C)nc3ccccc23)cc1	-4%	3%	18µM*	u	-2%
Cc1sc(NC(=S)NC(=O)c2ccco2)c(C(N)=O)c1C	-11%	-4%	4%	5%	-12%
Nc1nonc1-c1nc2ccccc2n1CC(=O)Nc1ccccc1	-10%	-3%	12µM*	10%	-21%
COc1cccc(-c2nc(C(=O)NCCCN3CCOCC3)cc3c2[nH]c2ccccc23)c1	0%	2%	u	u	-30%
CN(C)C(=O)c1c(NC(=O)c2ccccc2)sc2c1CCC2	1%	7%	-1%	-2%	-1%
COc1cccc(-c2csc(N3CCN(C(=O)C4CCCCC4)CC3)n2)c1	27%	-2%	4%	15µM*	-5%
CC(C)Nc1cccnc1N1CCN(C(=O)c2cc3cc(NS(C)(=O)=O)ccc3[nH]2)CC1	x	x	16%	13%	x
CN(C)S(=O)(=O)N1CCN(CC(O)COc2ccc(-c3ccccc3)cc2)CC1 (stereo not given)	-7%	2%	6%	23µM*	1%
Cc1cccc(NC(=O)/C=C/c2ccc([N+](=O)[O-])s2)c1	3%	0%	6.5µM*	2.3µM*	-51%
O=C(Nc1ccccc1)Nc1ccc(Cl)c([N+](=O)[O-])c1	-2%	-3%	u	15µM*	18%
CCn1c2ccccc2c2cc(/C=N/O)ccc21	28%	0%	4.1µM*	2%	-13%
COc1ccc(NS(=O)(=O)c2cc(NC(=O)CCc3ccc(OC)c(OC)c3)ccc2N2CCOCC2)cc1	x	x	-2%	-1%	5%
O=C(/C=C/c1ccc(N2CCCCC2)c([N+](=O)[O-])c1)c1ccc(O)cc1	5%	1%	u	21%	-37%
CCCCCCSc1cccc(-c2nc3ccccn3c2NCc2ccccc2)c1	x	15%	u	21µM*	-8%
